In PubChem BioAssay (NCATS):
Inconclusive results are not listed. Where a call stands in place of a potency, no number is given. Calls of active or inactive are those of the source. The call rests on the fitted dose curve; in most records, active means well fitted inhibition curve with a large enough effect; inconclusive means small, poorly fitted or top-dose-only effect; inactive means flat fitted curve, though single readings scatter.

What follows are molecules tested against Phospholipid hydroperoxide glutathione peroxidase GPX4 (Homo sapiens) (UniProt P36969) (assay: Primary qHTS Assay for Inhibitors of Recombinant Selenoprotein Glutathione Peroxidase 4 (GPX4) (AID 1845192; further: nearly all actives have a fitted effect of over 65% in size)). Details: recombinant GPX4, GR-coupled NADPH fluorescence, 15 min; series mostly up to 50 µM; activity change, negative = inhibition: at the top concentration.
Chain of Phospholipid hydroperoxide glutathione peroxidase GPX4 (Homo sapiens) (P36969 whole entry, looked up): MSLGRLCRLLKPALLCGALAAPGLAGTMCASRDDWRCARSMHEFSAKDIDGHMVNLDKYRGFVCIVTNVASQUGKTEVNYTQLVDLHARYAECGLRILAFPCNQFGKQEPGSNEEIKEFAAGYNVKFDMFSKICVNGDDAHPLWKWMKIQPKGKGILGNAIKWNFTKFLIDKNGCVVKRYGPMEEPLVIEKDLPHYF
Description: Assay Provider: Elias S.J. Arner MD PhD.
Department of Medical Biochemistry and Biophysics
Karolinska Institutet, Solna, Stockholm, Sweden
Selenoprotein glutathione peroxidases (GPX), like the ubiquitously expressed GPX1 and the ferroptosis modulator GPX4, enact their antioxidant activities by reducing hydroperoxides using glutathione. […] GPX1 and GPX4 inhibitors have thus shown promise as anti-cancer agents. Existing inhibitors are often promiscuous, or modulate GPX activity only indirectly, so novel direct inhibitors identified through screening against GPX1 and GPX4 could be valuable. Here, we developed optimized glutathione reductase (GR)-coupled GPX assays for the biochemical high-throughput screen (HTS) of almost 12,000 compounds with known mechanisms of action. Initial hits were triaged using a GR counter-screen, assessed for isoform specificity using a separate GPX2 assay, and were assessed for general selenocysteine-targeting activity using a thioredoxin reductase (TXNRD1) assay. With this suite of assays, we identified novel GPX1/GPX2- and GPX4-specific inhibitors and can here present a validated pipeline for future discovery research for selenoprotein-targeting agents.
SEQUENCE No. (e.g., 1, 2, 3, etc.); […] (e.g., Cells, Incubation, Reagent, etc.); VALUE; DESCRIPTION.
1; Reagent 1; 3 uL; 333.33 nM GPx4 enzyme or no enzyme control in 1536-well, black, solid Greiner assay plate.
2; Compound; 25 nL; Kalypsis pin tool (Wako USA) equipped with a 1536-well pin head.
3; Incubation; 30 min; room temperature.
4; Reagent 2; 1 uL; 500 nM GR, 5 mM GSH, 2.5 mM NADPH solution
5; Reagent 3; 1 uL; 2.5 mM CHP in 50% EtOH.
6; Detection; Fluorescence; ViewLux microplate reader, excitation 340 nm and emission 450 nm.
7; Incubation; 15 min; room temperature.
8; Detection; Fluorescence; ViewLux microplate reader, excitation 340 nm and emission 450 nm.
NOTES (numbers refer to Sequence numbers above)
1. 3 µL of 333.33 nM GPX4 and 0.016% BSA in assay buffer (50 mM Tris-HCl, 2 mM EDTA (pH 7.5), 150 mM NaCl) was added to columns 3-48 of 1536-well plates using a BioRAPTR Flying Reagent Dispenser (Let's Go Robotics (LGR), Carlsbad, CA). A no-enzyme control (0.01% BSA in TES assay buffer) was added to columns 1-2.
2. 25 nL, library and DMSO controls were added to each well with a pin tool (Kalypsys).
3. The assay plates were incubated for 30 minutes at room temperature.
4. 1 µL of master mix (500 nM glutathione reductase (GR), 5 mM reduced glutathione (GSH), 2.5 mM NADPH in assay buffer) was added.
5. 1 µL of cumene hydroperoxide (CHP) ([2.5 mM] in 50% EtOH) was then added within 5 minutes to initiate the reaction. Final concentrations were: 200 nM GPX4, 1 mM GSH, 0.5 mM CHP, 0.5 mM NADPH, 100 nM GR, 0.01% BSA.
6. Initial fluorescence readout (t=0) at 340/450 nm was measured using a ViewLux multimodal detector (PerkinElmer, Waltham, MA).
8. Endpoint fluorescence readout (t=15) at 340/450 nm was measured 15 min after room temperature incubation.
Potency means the concentration at half of the fitted maximal effect.

SMILES	Potency	activity change, negative = inhibition	outcome
C[C@@H](NCCCc1cccc(C(F)(F)F)c1)c1cccc2ccccc12	inactive		
CCc1c2c(nc3ccc(OC(=O)N4CCC(N5CCCCC5)CC4)cc13)-c1cc3c(c(=O)n1C2)COC(=O)[C@]3(O)CC	12.6 µM (active)		
CO[C@@]12[C@H](COC(N)=O)C3=C(C(=O)C(C)=C(N)C3=O)N1C[C@@H]1N[C@@H]12	inactive		
CC(C)C[C@H](NC(=O)[C@H](CCc1ccccc1)NC(=O)CN1CCOCC1)C(=O)N[C@@H](Cc1ccccc1)C(=O)N[C@@H](CC(C)C)C(=O)[C@@]1(C)CO1	inactive		
CC[C@H](NC(C)C)[C@H](O)c1ccc(O)c2[nH]c(=O)ccc12	inactive		
CC(C)(C#N)c1cc(Cn2cncn2)cc(C(C)(C)C#N)c1	inactive		
NC(N)=NC(N)=NCCc1ccccc1		-1.9% (inactive)	
CCOc1cc(N)c(Cl)cc1C(=O)NCC1CN(Cc2ccc(F)cc2)CCO1 (stereo not given)	inactive		
NC(=O)c1cccc(N)c1	inactive		
CNCC[C@H](Oc1cccc2ccccc12)c1cccs1		-5.83% (inactive)	
C[C@@H](CN1CC(=O)NC(=O)C1)N1CC(=O)NC(=O)C1	inactive		
CCn1cc(C(=O)O)c(=O)c2cc(F)c(N3CCNCC3)nc21		3.17% (inactive)	
CN(C)c1ccc(C(=C2C=CC(=[N+](C)C)C=C2)c2ccc(N(C)C)cc2)cc1		-15.8% (inactive)	
NS(=O)(=O)c1cc2c(cc1Cl)NC(C(Cl)Cl)NS2(=O)=O (stereo not given)	inactive		
NNC(=O)c1ccncc1	inactive		
Nc1[nH]c(=O)ncc1F	inactive		
CN(C)CCc1c[nH]c2ccc(C[C@H]3COC(=O)N3)cc12	inactive		
CC(C)(C)C(=O)OCOP(=O)(COCCn1cnc2c(N)ncnc21)OCOC(=O)C(C)(C)C	inactive		
O=C(O)CCn1c2c(c3ccccc31)C[C@H](NS(=O)(=O)c1ccc(F)cc1)CC2	inactive		
C1CCC(C(CC2CCCCN2)C2CCCCC2)CC1 (stereo not given)	inactive		

SMILES	Potency	activity change, negative = inhibition	outcome
COC(=O)Nc1nc2ccc(Sc3ccccc3)cc2[nH]1	inactive		
CN1CCN(c2c(F)cc3c(=O)c(C(=O)O)cn4c3c2OCN4C)CC1		-7.61% [at 27.8 µM] (inactive)	
CC(C)C1CCC(C(=O)N[C@H](Cc2ccccc2)C(=O)O)CC1 (stereo not given in full)			inactive
COc1nc(N)nc2c1ncn2[C@@H]1O[C@H](CO)[C@@H](O)[C@@H]1O			inactive
CN(C)CCc1c[nH]c2ccc(CS(=O)(=O)N3CCCC3)cc12	inactive		
Nc1nc(N)nc(-c2cc(Cl)ccc2Cl)n1	inactive		
Cc1ccc(S(=O)(=O)N[C@@H](Cc2ccccc2)C(=O)CCl)cc1	inactive		
Cc1cccc(Nc2ccncc2S(=O)(=O)NC(=O)NC(C)C)c1		-1.57% (inactive)	
COc1cc([C@@H]2c3cc4c(cc3[C@H](O)[C@H]3COC(=O)[C@H]23)OCO4)cc(OC)c1OC			inactive
CCCOc1ccc(C(=O)OCCN(CC)CC)cc1N	inactive		
COc1cnc(NS(=O)(=O)c2ccc(N)cc2)nc1			inactive
CNS(=O)(=O)CCc1ccc2[nH]cc(C3CCN(C)CC3)c2c1	inactive		
C[C@@H]1CN(c2c(F)c(N)c3c(=O)c(C(=O)O)cn(C4CC4)c3c2F)C[C@H](C)N1	inactive		
N[C@@H](C(=O)N[C@@H]1C(=O)N2C(C(=O)O)=C(Cl)CS[C@H]12)c1ccccc1		3.64% [at 9.73 µM] (inactive)	
CC1=C(C(=O)O)N2C(=O)[C@@H](NC(=O)C(N)c3ccccc3)[C@H]2SC1 (stereo not given in full)		-3.18% (inactive)	
CCCCOc1ccc(CC(=O)NO)cc1	inactive		
Oc1c(Cl)cc(Cl)c2cccnc12		-2.96% (inactive)	
CCOC(=O)c1ccc(OC(=O)CCCCCN=C(N)N)cc1	inactive		
NCCCC(O)(P(=O)(O)O)P(=O)(O)O	inactive		
O=P(O)(O)C(O)(Cc1cccnc1)P(=O)(O)O	inactive		
